Design in all cases: scale not given: direction of the effect not stated beside the values
The target of assay [1] is Protein translocase subunit SecA (Escherichia coli (strain K12)) (UniProt P10408). The assay is described as follows: Assay to Identify E. coli SecA ATPase Inhibitors. It is filed as functional. Conditions: 30 µM.
For assay [2], the target named is T1, Ubiquitin-activating enzyme e1, putative (Leishmania donovani (strain BPK282A1)) (UniProt E9BSI1).
T1 sequence (whole entry): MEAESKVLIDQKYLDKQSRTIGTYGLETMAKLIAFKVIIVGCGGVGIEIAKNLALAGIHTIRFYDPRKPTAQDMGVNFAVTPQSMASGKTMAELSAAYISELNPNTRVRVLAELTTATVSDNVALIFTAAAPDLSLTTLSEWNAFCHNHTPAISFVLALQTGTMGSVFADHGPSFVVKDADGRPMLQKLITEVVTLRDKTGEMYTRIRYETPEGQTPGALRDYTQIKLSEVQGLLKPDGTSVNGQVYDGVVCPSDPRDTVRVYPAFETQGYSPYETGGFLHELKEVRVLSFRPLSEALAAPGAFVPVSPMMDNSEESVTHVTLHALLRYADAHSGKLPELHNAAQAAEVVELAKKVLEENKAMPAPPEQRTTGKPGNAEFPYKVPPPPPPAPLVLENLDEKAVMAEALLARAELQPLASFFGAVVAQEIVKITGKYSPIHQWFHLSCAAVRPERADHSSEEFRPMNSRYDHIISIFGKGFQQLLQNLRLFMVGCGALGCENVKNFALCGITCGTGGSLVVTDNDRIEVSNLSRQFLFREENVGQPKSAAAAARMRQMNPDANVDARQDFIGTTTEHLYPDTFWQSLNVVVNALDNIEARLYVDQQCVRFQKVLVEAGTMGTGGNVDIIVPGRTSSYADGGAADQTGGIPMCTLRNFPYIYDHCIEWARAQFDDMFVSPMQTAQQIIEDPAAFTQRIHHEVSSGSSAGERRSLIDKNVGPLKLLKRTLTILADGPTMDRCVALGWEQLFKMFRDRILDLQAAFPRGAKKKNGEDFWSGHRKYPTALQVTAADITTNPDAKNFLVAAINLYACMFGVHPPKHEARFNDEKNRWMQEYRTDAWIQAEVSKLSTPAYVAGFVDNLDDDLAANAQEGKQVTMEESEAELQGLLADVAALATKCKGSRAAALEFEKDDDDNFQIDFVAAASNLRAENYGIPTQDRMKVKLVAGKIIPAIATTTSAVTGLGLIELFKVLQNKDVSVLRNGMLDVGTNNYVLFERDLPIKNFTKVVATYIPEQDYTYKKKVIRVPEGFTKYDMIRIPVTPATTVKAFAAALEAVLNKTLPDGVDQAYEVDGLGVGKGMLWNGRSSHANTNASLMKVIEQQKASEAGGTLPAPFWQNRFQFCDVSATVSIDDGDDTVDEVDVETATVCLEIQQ
The assay is described as follows: Leishmania donovani Ubiquitin Activating Enzyme (LdE1). It is filed as functional. The note with it: 30 µM.

Assay [3] addresses AMP-activated protein kinase, AMPK (Homo sapiens) (UniProt P54646+O43741+P54619+Q9UGJ0+Q9Y478+Q13131+Q9UGI9). In words: AMP-dependent Kinase enzyme assay. An in vitro enzyme assay that detects ADP turnover that is directly proportional to AMPK activity. This uses naive AMPK that is activated during the assay with MK-8722. Conditions: 30 µM. In kind it is functional.
The target of assay [4] is Sialic acid-binding Ig-like lectin 9 (Homo sapiens) (UniProt Q9Y336). In words: Hs-Siglec9 ALPHAscreen SOP 20170721. Conditions: 10 µM. (Bead proximity is the source of the signal in Alpha formats.)
Sequence of Sialic acid-binding Ig-like lectin 9 (Homo sapiens) (Q9Y336 whole entry): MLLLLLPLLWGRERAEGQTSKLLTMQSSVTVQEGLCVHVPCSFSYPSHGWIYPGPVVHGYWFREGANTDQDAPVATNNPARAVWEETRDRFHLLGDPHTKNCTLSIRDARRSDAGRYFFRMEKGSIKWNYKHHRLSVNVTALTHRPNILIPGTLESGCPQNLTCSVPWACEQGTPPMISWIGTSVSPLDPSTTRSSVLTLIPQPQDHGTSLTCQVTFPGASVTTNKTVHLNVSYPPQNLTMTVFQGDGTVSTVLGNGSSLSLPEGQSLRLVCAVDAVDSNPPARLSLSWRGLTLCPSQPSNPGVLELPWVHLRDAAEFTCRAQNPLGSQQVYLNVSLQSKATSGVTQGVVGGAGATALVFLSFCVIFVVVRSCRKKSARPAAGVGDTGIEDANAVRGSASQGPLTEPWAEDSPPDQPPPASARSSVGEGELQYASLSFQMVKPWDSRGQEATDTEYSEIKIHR
For a further assay, the system named is Trypanosoma cruzi. In words: Trypanosoma cruzi phosphomannomutase and mannose-1-phosphate guanylyltransferase assay. The note with it: 10 µM. In kind it is functional.
The target of assay [5] is T2, Arginase-2, mitochondrial (Homo sapiens) (UniProt P78540).
T2 sequence (whole entry): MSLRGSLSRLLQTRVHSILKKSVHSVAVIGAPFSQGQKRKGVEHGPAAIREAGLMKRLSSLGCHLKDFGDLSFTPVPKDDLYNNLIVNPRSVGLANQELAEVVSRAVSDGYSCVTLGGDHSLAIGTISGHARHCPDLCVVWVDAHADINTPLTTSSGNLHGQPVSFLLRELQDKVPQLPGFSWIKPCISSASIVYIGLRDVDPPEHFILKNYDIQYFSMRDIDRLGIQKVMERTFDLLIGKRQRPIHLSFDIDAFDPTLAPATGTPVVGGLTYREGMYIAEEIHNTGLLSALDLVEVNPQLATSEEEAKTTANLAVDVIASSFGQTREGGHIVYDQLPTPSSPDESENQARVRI
In words: in vitro enzyme assay to detect the production of urea directly proportional to the activity of Arginase II. Also: in the data most compounds retested in dose-response had high values. It is filed as functional. The note with it: 33.3 µM.

The target of assay [6] is T3, Proteasome subunit beta (Trypanosoma cruzi) (UniProt O96673).
T3 sequence (whole entry): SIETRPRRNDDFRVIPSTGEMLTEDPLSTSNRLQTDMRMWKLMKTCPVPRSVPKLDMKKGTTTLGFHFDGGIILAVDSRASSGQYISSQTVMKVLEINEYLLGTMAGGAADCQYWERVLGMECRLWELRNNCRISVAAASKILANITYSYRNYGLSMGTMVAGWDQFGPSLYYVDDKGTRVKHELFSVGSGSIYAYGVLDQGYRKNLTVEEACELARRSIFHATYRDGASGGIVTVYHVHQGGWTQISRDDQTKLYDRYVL
In words: Trypanosoma cruzi proteasome chymotrypsin-like activity (TcProtChymo) assay. Also: in the data most compounds retested in dose-response had high values. Conditions: 9.37 µM. In kind it is functional.

A further assay is filed under the species Homo sapiens. The assay is described as follows: To identify inhibition of the IFN signalling (Jak-Stat) pathway via expression of an eGFP reporter gene under the control of an IFN-stimulated response element (ISRE) containing MxA promoter. In kind it is functional. Conditions: 30 µM.
Assay [7] has as its target T4, Tyrosyl-tRNA synthetase, putative (Trypanosoma cruzi (strain CL Brener)) (UniProt Q4DSP6).
T4 sequence (whole entry): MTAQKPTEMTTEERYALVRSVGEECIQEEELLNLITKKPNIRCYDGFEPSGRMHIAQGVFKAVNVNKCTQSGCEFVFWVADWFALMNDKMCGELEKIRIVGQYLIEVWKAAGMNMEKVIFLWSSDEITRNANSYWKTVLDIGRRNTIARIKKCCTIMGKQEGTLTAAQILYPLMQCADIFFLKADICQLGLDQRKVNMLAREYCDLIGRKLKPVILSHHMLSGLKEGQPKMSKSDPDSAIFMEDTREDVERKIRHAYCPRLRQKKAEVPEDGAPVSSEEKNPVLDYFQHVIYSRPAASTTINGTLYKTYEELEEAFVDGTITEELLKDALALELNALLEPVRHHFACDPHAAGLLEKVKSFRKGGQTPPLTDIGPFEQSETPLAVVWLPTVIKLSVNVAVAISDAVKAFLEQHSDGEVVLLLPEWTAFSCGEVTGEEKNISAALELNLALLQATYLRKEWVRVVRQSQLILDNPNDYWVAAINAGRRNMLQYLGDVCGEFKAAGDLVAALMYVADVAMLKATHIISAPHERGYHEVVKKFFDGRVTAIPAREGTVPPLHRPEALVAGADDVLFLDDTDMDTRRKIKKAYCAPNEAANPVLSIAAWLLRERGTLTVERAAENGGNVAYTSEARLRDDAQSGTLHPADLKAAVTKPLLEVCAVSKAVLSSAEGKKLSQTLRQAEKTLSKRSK
The assay is described as follows: Trypanosoma cruzi tyrosyl tRNA synthetase (TcYRS) _High Tyrosine SOP. Also: in the data most compounds retested in dose-response had high values. In kind it is functional. Conditions: 30 µM.

For assay [8], the target named is T4, Tyrosyl-tRNA synthetase, putative (Trypanosoma cruzi (strain CL Brener)). In words: Trypanosoma cruzi tyrosyl tRNA synthetase (TcYRS) SOP. In kind it is functional. Conditions: 30 µM.
For assay [9], the target named is Chromo domain-containing protein 1 (Saccharomyces cerevisiae (strain ATCC 204508 / S288c) (Baker's yeast)) (UniProt P32657). The assay is described as follows: ScCHD-1 Enzyme Inhibition Assay. Also: in the data most compounds retested in dose-response had high values. It is filed as functional. Conditions: 30 µM.
Sequence of Chromo domain-containing protein 1 (Saccharomyces cerevisiae (strain ATCC 204508 / S288c) (Baker's yeast)) (P32657 whole entry, the tested form may be a part): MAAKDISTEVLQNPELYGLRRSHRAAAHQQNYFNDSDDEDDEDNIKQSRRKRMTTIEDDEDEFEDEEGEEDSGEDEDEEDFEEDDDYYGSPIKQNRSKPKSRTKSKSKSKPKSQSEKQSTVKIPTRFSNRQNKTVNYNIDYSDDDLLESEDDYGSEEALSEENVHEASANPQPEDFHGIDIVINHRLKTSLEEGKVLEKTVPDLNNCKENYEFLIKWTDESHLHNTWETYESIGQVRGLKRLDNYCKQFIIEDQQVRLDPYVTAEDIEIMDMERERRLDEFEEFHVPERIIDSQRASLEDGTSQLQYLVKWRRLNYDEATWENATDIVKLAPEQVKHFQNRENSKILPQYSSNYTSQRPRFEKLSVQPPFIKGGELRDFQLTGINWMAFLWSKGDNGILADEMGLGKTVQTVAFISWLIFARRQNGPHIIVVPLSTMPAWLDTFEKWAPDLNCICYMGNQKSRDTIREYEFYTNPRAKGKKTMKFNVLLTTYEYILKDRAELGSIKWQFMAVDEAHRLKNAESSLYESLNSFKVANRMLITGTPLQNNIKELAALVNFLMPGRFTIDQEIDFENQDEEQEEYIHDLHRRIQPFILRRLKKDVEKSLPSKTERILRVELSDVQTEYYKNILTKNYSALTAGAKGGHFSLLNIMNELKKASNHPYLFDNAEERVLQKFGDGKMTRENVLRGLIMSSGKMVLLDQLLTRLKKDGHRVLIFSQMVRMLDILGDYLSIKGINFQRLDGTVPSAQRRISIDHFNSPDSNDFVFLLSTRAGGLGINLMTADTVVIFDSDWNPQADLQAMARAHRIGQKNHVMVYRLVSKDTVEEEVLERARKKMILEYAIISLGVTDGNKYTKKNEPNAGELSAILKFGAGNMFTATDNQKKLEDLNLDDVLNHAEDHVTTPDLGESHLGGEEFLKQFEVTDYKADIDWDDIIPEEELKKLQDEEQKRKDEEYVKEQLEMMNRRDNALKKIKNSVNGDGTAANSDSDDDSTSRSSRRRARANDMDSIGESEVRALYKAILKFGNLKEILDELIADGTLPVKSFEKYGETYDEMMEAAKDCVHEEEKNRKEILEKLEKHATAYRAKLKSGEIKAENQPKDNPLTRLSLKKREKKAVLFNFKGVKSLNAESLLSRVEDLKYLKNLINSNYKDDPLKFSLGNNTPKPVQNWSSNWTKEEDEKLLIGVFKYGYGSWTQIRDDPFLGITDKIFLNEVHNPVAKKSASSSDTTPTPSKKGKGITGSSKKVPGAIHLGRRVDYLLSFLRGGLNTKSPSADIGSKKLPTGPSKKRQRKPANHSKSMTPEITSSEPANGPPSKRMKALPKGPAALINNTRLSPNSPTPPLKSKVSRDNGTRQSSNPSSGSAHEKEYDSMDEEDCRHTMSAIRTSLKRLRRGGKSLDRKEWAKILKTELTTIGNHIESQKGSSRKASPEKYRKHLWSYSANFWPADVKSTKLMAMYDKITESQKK

For some assays here: Potency and affinity values are given separately.

Sequence of Protein translocase subunit SecA (Escherichia coli (strain K12)) (P10408 whole entry): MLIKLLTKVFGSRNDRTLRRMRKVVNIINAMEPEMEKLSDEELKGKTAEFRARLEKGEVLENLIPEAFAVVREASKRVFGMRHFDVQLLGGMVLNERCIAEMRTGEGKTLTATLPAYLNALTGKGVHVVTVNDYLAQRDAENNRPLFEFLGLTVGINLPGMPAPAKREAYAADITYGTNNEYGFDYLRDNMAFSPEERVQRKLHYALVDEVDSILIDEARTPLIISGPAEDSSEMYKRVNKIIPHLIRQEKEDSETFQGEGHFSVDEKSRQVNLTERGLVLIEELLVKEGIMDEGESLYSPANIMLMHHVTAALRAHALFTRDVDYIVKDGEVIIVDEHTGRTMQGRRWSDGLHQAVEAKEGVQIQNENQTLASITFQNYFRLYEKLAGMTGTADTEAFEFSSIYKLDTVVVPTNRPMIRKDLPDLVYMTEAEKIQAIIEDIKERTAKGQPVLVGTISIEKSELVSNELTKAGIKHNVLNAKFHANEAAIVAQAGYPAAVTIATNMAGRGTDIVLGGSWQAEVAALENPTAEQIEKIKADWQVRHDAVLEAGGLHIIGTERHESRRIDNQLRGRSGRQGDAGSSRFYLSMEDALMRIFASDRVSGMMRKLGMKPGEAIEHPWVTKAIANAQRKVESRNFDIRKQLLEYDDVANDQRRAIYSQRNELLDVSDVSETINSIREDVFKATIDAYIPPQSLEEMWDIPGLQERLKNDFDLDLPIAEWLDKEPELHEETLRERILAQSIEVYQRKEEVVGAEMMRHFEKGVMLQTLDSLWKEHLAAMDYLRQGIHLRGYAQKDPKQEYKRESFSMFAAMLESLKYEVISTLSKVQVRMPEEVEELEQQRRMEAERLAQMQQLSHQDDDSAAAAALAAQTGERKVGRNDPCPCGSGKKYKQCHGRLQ

On to `CCc1n[nH]c(C2CN(C(=O)c3cnc(C)s3)CCO2)n1` (stereo not given), for which the Percent Effect was -5.53% in assay [1]; 12.7% in assay [2]; -5.15% in assay [3]; 12.5% in [4]; 5% in the assay with Trypanosoma cruzi; -1.9% in [5]. Besides, the Percent Effect was -3.03% in assay [6]; -0.688% in the assay filed under Homo sapiens; 3.45% in [7]; 8.86% in assay [8]; -5.66% in [9].

As for `c1ccc(-c2nccc(CNCC3CCCN3c3cccnn3)n2)cc1` (stereo not given), the Percent Effect in [1] was -3.71%; in [2], -18.4%; in assay [3] it was 3.25%; in assay [4], -4.68%; in the assay with Trypanosoma cruzi, -0.94%; in assay [5] it was 0.383%. Also, the Percent Effect in assay [6] is -0.501%; in the assay listed under Homo sapiens, 20.1%; in assay [7], 6.37%; in assay [8], -2.44%; in [9], 11.3%.

For `Cc1cc(C)n(CC2CCCN2C(=O)c2cccc3[nH]ncc23)n1` (stereo not given), the Percent Effect in assay [1] was -2.49%; in assay [2] it was -10.8%; in assay [3], -1.43%; in assay [4], 12.1%; in the assay with Trypanosoma cruzi it was 7.89%; in [5], -2.77%. Further, the Percent Effect in assay [6] is -4.49%; in the assay filed under Homo sapiens, 7.84%; in [7] it was 5.94%; in assay [8] it was 15.8%; in assay [9], -3.25%.

For the molecule `CN(C)c1ncc(CN2CCC(c3nnsc3S(C)(=O)=O)CC2)cn1`, the Percent Effect was -2.31% in assay [1]; -1.35% in assay [2]; 11.6% in [3]; -0.17% in assay [4]; -3.36% in the assay with Trypanosoma cruzi; 0.232% in assay [5]. In addition, the Percent Effect in assay [6] was 4.37%; in the assay filed under Homo sapiens it was 12.1%; in assay [7] it was 3.23%; in [8] it was 1.3%; in assay [9] it was -9.61%.

Consider `CC(C)c1ccc(OCCC(=O)N2CCC(CC(N)=O)CC2)cc1`, for which the Percent Effect in assay [1] was -3.21%; in assay [2], 5.26%; in assay [3], 5.06%; in assay [4], 6.24%; in the assay on Trypanosoma cruzi, 6.58%; in assay [5], -2.68%. Moreover, the Percent Effect in [6] was 11%; in the assay listed under Homo sapiens it was 5.75%; in assay [7], 4.41%; in assay [8] it was 12.2%; in assay [9] it was -9.8%.

For the molecule `O=C(CN1CCOC(Cn2cccn2)C1)NCCc1ccc(F)cc1` (stereo not given), the Percent Effect in [1] was -2.6%; in [2], 2.7%; in assay [3] it was -6.61%; in assay [4], -1.28%; in the assay with Trypanosoma cruzi, -3.25%; in assay [5], -0.554%. The Percent Effect in [6] is 7.18%; in the assay filed under Homo sapiens, 5.31%; in assay [7] it was -0.99%; in [8] it was 1.22%; in assay [9] it was 13.8%.

For the molecule `CN(C)C(=O)N1C[C@H](Oc2ccccn2)[C@H]2OCCC[C@H]21`, the Percent Effect in assay [1] was 0.276%; in [2], 0%; in assay [3] it was 4.78%; in assay [4], 2.55%; with Trypanosoma cruzi, -2.27%; in assay [5], 0.645%. Moreover, the Percent Effect is 3.65% in assay [6]; -2.96% in the assay filed under Homo sapiens; 3.17% in assay [7]; 3.85% in [8]; -3.5% in assay [9].

Turning to `COCCCN1CCCN(C(C)C(=O)Nc2ccnn2C(C)C)CC1` (stereo not given), the Percent Effect in assay [1] is 0.586%; in assay [2] it was -2.7%; in assay [3] it was -1.72%; in assay [4] it was -1.48%; in the assay on Trypanosoma cruzi, 0.195%; in assay [5] it was 2.08%. In addition, the Percent Effect in assay [6] is 13.9%; in the assay filed under Homo sapiens it was -3.67%; in [7], 4.95%; in assay [8], -3.66%; in assay [9], -4.29%.

Regarding `CN(C)S(=O)(=O)c1ccc(CN2CCCC2CO)o1` (stereo not given), the Percent Effect in [1] is -4.59%; in assay [2], 0%; in assay [3], -2.33%; in assay [4], 10.6%; in the assay on Trypanosoma cruzi, -0.84%; in assay [5], -2.88%. For the same molecule, the Percent Effect is -3.3% in assay [6]; 11.2% in the assay listed under Homo sapiens; 4.43% in assay [7]; 3.7% in [8]; 1.24% in assay [9].

For the molecule `CCOc1cc(CN(C)CCOC)ccc1OC(F)F`, the Percent Effect in assay [1] is -7.96%; in assay [2] it was -2.6%; in assay [3], 2.19%; in [4], -0.762%; with Trypanosoma cruzi, -9.34%; in assay [5], 1.38%. The Percent Effect in assay [6] is 10.3%; in the assay listed under Homo sapiens, -3.34%; in assay [7] it was 0%; in [8], -1.24%; in [9], 0.485%.
